Measurements: ChEMBL document CHEMBL1961873, “Compounds: GSK PKIS; Assays: Nanosyn kinase panel” (2012)

Tests used:
[1] = target: 5'-AMP-activated protein kinase catalytic subunit alpha-2 (Homo sapiens) (UniProt P54646); conditions: at 1 µM
[2] = target: T1, NUAK family SNF1-like kinase 1 (Homo sapiens) (UniProt O60285); conditions: at 0.1 µM
T1 sequence (whole entry): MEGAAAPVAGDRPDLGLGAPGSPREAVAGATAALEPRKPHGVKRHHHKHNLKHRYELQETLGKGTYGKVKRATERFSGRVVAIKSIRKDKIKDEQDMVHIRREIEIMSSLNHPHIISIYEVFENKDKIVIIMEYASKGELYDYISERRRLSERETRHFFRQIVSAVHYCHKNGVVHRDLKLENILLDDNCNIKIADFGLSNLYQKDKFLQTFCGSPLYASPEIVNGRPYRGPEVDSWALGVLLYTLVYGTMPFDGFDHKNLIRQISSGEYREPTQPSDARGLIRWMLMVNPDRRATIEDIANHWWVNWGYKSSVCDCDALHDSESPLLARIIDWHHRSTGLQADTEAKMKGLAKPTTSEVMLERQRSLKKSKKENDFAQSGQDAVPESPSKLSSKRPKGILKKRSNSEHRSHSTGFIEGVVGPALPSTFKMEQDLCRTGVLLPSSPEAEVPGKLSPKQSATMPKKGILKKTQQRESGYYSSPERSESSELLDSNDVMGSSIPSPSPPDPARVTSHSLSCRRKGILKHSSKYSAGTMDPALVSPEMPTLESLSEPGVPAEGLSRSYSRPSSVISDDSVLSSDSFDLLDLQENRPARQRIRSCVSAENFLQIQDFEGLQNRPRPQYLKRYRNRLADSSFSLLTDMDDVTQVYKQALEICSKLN

[3] = target: T1, NUAK family SNF1-like kinase 1 (Homo sapiens); conditions: at 1 µM
[4] = target: T2, Serine/threonine-protein kinase BRSK1 (Homo sapiens) (UniProt Q8TDC3); conditions: at 0.1 µM
T2 sequence (whole entry): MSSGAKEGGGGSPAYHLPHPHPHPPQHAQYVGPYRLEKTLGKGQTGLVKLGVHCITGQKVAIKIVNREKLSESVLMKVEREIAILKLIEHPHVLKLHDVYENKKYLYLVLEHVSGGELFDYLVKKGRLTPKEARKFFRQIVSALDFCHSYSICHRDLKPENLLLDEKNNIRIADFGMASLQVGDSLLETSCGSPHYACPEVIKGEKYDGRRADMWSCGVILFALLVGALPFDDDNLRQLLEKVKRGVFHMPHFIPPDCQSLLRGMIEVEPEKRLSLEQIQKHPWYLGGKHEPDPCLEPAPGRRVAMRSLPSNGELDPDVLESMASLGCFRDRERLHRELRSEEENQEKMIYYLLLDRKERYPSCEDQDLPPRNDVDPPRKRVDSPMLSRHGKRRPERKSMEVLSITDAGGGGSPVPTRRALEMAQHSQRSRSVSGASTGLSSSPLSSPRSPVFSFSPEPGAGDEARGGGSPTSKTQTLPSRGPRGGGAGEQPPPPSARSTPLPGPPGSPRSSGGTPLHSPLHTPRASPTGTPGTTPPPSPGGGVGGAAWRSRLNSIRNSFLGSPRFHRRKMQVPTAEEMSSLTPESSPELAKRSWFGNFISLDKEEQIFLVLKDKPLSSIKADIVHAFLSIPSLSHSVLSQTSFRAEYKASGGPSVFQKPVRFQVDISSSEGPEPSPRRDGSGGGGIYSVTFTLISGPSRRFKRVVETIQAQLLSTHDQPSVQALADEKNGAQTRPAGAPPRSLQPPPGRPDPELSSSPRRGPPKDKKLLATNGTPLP

[5] = target: T2, Serine/threonine-protein kinase BRSK1 (Homo sapiens); conditions: at 1 µM
[6] = target: T3, Serine/threonine-protein kinase BRSK2 (Homo sapiens) (UniProt Q8IWQ3); conditions: at 0.1 µM
T3 sequence (whole entry): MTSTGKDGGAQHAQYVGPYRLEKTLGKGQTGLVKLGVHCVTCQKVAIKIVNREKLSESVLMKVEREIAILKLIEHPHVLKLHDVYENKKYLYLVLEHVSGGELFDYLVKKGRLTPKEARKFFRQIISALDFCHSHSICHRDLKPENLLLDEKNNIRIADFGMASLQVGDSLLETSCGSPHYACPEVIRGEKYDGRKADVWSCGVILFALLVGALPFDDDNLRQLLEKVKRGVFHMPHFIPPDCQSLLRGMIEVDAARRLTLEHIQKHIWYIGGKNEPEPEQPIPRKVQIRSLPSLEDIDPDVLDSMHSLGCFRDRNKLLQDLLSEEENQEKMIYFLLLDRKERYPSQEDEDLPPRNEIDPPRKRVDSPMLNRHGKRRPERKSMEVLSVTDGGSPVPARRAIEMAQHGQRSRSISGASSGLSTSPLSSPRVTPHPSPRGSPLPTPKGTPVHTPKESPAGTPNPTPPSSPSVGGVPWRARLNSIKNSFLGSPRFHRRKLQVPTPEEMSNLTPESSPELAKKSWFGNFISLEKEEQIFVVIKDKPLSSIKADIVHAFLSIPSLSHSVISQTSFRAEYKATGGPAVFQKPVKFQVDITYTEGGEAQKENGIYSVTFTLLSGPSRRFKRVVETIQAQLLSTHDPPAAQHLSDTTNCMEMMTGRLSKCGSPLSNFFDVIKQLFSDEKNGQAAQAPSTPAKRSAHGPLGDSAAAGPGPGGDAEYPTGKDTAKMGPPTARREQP

[7] = target: T3, Serine/threonine-protein kinase BRSK2 (Homo sapiens); conditions: at 1 µM
[8] = target: Calcium/calmodulin-dependent protein kinase type 1D (Homo sapiens) (UniProt Q8IU85); conditions: at 0.1 µM
[9] = target: Calcium/calmodulin-dependent protein kinase type 1D (Homo sapiens) (UniProt Q8IU85); conditions: at 1 µM
[10] = target: Calcium/calmodulin-dependent protein kinase type II subunit alpha (Homo sapiens) (UniProt Q9UQM7); conditions: at 0.1 µM;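 further: reported values are averages (mean inhibition of CAMK2A)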
Calcium/calmodulin-dependent protein kinase type II subunit alpha (Homo sapiens), sequence (Q9UQM7 whole entry): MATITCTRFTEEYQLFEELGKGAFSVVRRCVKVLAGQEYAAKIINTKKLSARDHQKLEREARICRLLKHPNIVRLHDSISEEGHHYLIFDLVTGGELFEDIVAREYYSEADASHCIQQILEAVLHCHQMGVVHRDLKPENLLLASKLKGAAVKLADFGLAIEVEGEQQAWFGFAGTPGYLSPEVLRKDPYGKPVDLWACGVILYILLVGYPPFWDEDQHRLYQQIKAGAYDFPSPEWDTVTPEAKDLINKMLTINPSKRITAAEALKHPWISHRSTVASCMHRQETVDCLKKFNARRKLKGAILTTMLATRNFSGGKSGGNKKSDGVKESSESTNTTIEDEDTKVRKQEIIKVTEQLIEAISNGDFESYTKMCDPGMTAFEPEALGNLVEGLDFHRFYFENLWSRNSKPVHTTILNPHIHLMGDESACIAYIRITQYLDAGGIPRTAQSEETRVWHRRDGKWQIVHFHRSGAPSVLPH

Calcium/calmodulin-dependent protein kinase type 1D (Homo sapiens), sequence (Q8IU85 whole entry, looked up): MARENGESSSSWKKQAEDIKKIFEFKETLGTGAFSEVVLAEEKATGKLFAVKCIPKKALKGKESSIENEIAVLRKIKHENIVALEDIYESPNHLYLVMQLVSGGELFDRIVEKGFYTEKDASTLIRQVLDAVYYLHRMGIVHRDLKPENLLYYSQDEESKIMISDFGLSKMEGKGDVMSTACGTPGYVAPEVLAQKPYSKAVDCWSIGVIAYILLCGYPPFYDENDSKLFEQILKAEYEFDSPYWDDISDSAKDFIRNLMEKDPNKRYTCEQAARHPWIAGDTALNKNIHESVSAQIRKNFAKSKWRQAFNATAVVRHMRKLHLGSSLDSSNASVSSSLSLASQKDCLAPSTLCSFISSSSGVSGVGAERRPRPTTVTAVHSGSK
5'-AMP-activated protein kinase catalytic subunit alpha-2 (Homo sapiens), sequence (P54646 whole entry, looked up): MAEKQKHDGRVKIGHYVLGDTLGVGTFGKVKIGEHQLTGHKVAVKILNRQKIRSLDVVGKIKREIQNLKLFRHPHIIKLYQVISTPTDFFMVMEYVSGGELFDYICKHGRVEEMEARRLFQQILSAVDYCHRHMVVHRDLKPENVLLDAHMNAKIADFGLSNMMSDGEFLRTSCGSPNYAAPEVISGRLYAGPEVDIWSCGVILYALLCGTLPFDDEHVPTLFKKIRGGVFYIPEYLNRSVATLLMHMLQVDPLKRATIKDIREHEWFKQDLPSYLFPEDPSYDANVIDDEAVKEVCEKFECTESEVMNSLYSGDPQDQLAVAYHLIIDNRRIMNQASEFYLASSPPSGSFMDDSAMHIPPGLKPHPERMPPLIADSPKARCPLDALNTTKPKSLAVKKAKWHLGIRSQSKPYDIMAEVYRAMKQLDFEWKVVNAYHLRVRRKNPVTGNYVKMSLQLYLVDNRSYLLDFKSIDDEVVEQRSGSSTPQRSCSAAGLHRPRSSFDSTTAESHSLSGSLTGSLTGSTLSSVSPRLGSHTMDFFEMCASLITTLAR

Compound	inhibition [1] [%]	inhibition [2] [%]	inhibition [3] [%]	inhibition [4] [%]	inhibition [5] [%]	inhibition [6] [%]	inhibition [7] [%]	inhibition [8] [%]	inhibition [9] [%]	inhibition [10] [%]
COC(=O)c1ccc2c(c1)C(=Cc1cc(Br)c(O)c(Br)c1)C(=O)N2	4.79	-1.29	2.73	3.81	2.04	0.42	5.14	0.26	3.35	2.97
NS(=O)(=O)c1ccc(N/N=C2\C(=O)Nc3ccc(Cl)cc32)cc1	12.9	11	48.9	0.76	8.96	3.16	14.9	0.02	0.47	2.65
O=S(=O)(CCOCc1ccc(-c2ccc3ncnc(Nc4ccc(OCc5cccc(F)c5)c(Cl)c4)c3c2)o1)c1ccccc1	1.68	-2.09	-0.72	-0.74	1.37	1.25	2.98	0	0.46	-0.52
c1ccc(Cc2nc3ccc(Nc4ncnc5ccccc45)cc3[nH]2)cc1	2.91	4.96	5.29	-0.34	3.16	1.93	5	-0.7	0.04	2.75
Cc1ccc2c(-c3ccnc(Nc4cccc(C(F)(F)F)c4)n3)c(-c3ccccc3)nn2n1	3.47	4.18	5.3	2.22	1.34	1.33	3.25	0.64	2.72	2.64
CN1CCN(C(=O)c2ccc(NC(=O)Nc3ccc(N(C)c4ccnc(Nc5ccc(CS(C)(=O)=O)cc5)n4)cc3)cc2)CC1	7.01	0.11	44.5	0.56	2.28	0.38	7.68	0.6	2.18	1.63
O=C1Nc2ccccc2/C1=C/Nc1ccc2[nH]c(=O)[nH]c2c1	12.8	12.6	46	1.38	15.7	5.21	25.8	-1.27	1.07	3.83
Cc1cc(O)cc(C)c1/C=C/c1cncc(C(=O)N(C)C)c1	4.38	1.62	8.58	2.98	8.54	3.48	6.07	-0.81	2.29	3.26
[O-][S+]1CCN(Cc2ccc(-c3ccc4ncnc(Nc5ccc(OCc6ccccc6)c(Cl)c5)c4c3)o2)CC1	1.22	-2.45	-2.99	0.95	0.18	1.49	2.79	-0.14	0.11	-0.84
CN(C)CCCn1c(-c2nonc2N)nc2cnccc21	5.42	3.04	-0.59	1.23	0.57	0.27	1.19	0.27	-0.73	2.81
COc1cccc(-n2ncc3c(N/N=C/c4ccc(S(C)(=O)=O)cc4)ncnc32)c1	4.43	14.7	37.4	13.7	52.5	20.1	60.8	0.78	0.51	-0.15
CCS(=O)(=O)c1ccc(OC)c(Nc2ncc(-c3cccc(OC)c3)o2)c1	4.19	2.41	13.4	1.53	-0.15	0.33	0.66	0.03	1.97	2.7
Cc1ccc(C(=O)NC2CC2)cc1-c1ccc2[nH]ncc2c1	-3.42	6.51	6.93	1.35	3.03	1.54	5.84	-0.69	0.06	-4.3
Cc1ccc2c(c1)/C(=N/Nc1ccc(S(N)(=O)=O)cc1)C(=O)N2	12.3	21.7	62.2	2.87	9.92	3.09	12.8	2.35	2.43	2.02
CN(C)C(=O)O[C@H]1CN[C@H](C#Cc2cc3ncnc(Nc4ccc(OCc5cccc(F)c5)c(Cl)c4)c3s2)C1	3.32	1.87	1.59	2.39	3.13	2.38	2.85	0.05	0.1	2.54
CCCN1CCCC(c2ccc(Nc3nc(Nc4cc(F)ccc4C(N)=O)c4cc[nH]c4n3)c(OC)c2)C1 (stereo not given)	10.7	30.2	59.7	2.61	1.82	2.57	2.9	15.8	61.1	11
COc1ccc(-c2nn3ncccc3c2-c2ccnc(Nc3cccc(C(F)(F)F)c3)n2)cc1	3.96	0.91	-0.63	-0.24	1.65	2.63	2.85	0.46	0.37	2.25

Compound	inhibition [1] [%]	inhibition [2] [%]	inhibition [3] [%]	inhibition [4] [%]	inhibition [5] [%]	inhibition [6] [%]	inhibition [7] [%]	inhibition [8] [%]	inhibition [9] [%]	inhibition [10] [%]
CCn1c(-c2nonc2N)nc2ccc(F)cc21	3.56	1.74	2.03	0.43	1.87	1.78	5.06	0.45	-0.34	4.39
CCOc1nccc2c1nc(-c1nonc1N)n2CC	4.98	7.99	12.8	4.56	14.7	7.65	18.3	0.39	-0.46	3.45
CC(C)c1ccc(Nc2nccc(-c3cnn4ncccc34)n2)cc1	4.11	12.6	48.9	-0.04	3.13	1.33	4.11	-0.71	2.35	1.42
Cc1ccc(O)cc1Nc1ccnc2ccc(S(C)(=O)=O)cc12	3.93	2	4.91	0.5	1.8	2.1	5.1	-0.51	0.98	2.94
COc1cc(/C=N/Nc2ncnc3c2cnn3C(C)C)ccc1O	4.32	7.43	22.3	1.45	7.43	1.52	12.1	1.23	0.59	-0.2
NS(=O)(=O)c1cccc(Nc2cc(-c3ccc(F)cc3)n[nH]2)c1	10.9	-3.46	12.6	1.36	5.97	3.15	11.2	-0.34	-0.05	2.68
Cc1cc(-c2ccccn2)cc(C)c1/C=C/c1cncc(-c2nn[nH]n2)c1	3.78	2.95	6.85	2.2	-0.86	1.67	3.37	0.06	0.67	2.42
Nc1ccc(C#Cc2cncnc2Nc2ccc(OCc3cccc(F)c3)c(Cl)c2)cc1	2.03	1.31	-1.87	1.62	0.9	1.82	1.94	0.26	0.65	1.19
Nc1nccc(-c2c(-c3ccc(F)cc3)nn3cc(C(F)(F)F)ccc23)n1	0.34	0.16	-3	-0.37	0.47	0.15	-0.77	-1.67	-2.05	0.49
COc1cc2ncnc(Nc3ccc(C)c(O)c3)c2cc1OC	5.2	7.16	1.93	1.23	3.78	3.07	6.2	-0.09	0.02	2.98
Oc1cccc(-c2nc(-c3ccccc3)[nH]c2-c2ccncc2)c1	4.6	0.46	2.27	-0.48	1.89	1.98	4.34	0.26	1.01	3.36
Cc1ccc(Nc2ccnc(Nc3cccc(C(N)=O)c3)n2)cc1O	5.29	7.76	41.1	0.1	6.23	2.24	9.72	1.34	4.12	3.21
NS(=O)(=O)c1cccc(-c2cc3ccncc3cc2OCc2ccccc2)c1	7.06	8.52	11.3	3.31	3.45	2.26	3.2	0.47	0.96	4.23
CCS(=O)(=O)c1ccc(OC)c(Nc2nccc(N(C)c3ccc4c(C)n[nH]c4c3)n2)c1	3.91	-0.8	-2.26	0.17	4.69	3.82	4.12	3.64	0.51	2.57
O=C1Nc2ccc(-c3cccnc3)cc2C1=Cc1cc(Br)c(O)c(Br)c1	7.03	-0.34	4.71	2.51	4.37	2.22	2.32	1.08	4.01	2.95
C[C@@H](Oc1cc(-n2cnc3ccc(OC[C@@H](O)CO)cc32)sc1C(N)=O)c1ccccc1Cl	2.08	6.98	39.1	15.7	55.8	24.2	68.3	-0.01	0.92	-2.71
